# In PubChem BioAssay (NCI):
# About 79,000 compounds went through this panel and 15% of them were active in at least one assay; those are over-represented in the sample as a whole. A number with no mark means an inactive call. Calls of active or inactive are those of the source. Cut-off read from the data, not from the text of the source: active = growth inhibition above about 70%; inactive = the rest.
# Columns and labels:
# [1] = NCI Yeast Anticancer Drug Screen. Data for the mlh1 strain (AID 171);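 note: 0% = growth of vehicle-treated control cultures of the same strain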; settings: S. cerevisiae mlh1 strain growth inhibition, active compounds read high
# In short: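 Steps: expose the defined-mutant yeast strain to compound; expose a parallel culture to vehicle; measure growth; express compound effect as inhibition relative to the vehicle culture.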
# [2] = NCI Yeast Anticancer Drug Screen. Data for the sgs1 strain (AID 173);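 note: 0% = growth of vehicle-only control cultures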; settings: S. cerevisiae sgs1 mutant, active compounds read high
# In short: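 Treat defined-mutant yeast with compound; measure growth; calculate inhibition relative to vehicle-treated cells.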
# [3] = NCI Yeast Anticancer Drug Screen. Data for the mlh1 rad18 strain (AID 175); settings: S. cerevisiae mlh1 rad18 strain growth inhibition, active compounds read high
# In short: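 Test agents were incubated with a yeast strain of defined genotype (DNA damage repair defect). Inhibition of growth was derived by comparison with vehicle-exposed cultures.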
# [4] = NCI Yeast Anticancer Drug Screen. Data for the rad18 strain (AID 177); settings: S. cerevisiae rad18 mutant growth inhibition, active compounds read high
# In short: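 A genetically defined yeast mutant impaired in DNA damage repair was treated with test compounds, then its growth was measured against cultures receiving vehicle alone.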
# [5] = NCI Yeast Anticancer Drug Screen. Data for the rad52 strain (AID 147);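 note: 0% = growth of vehicle-treated control cultures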; settings: S. cerevisiae rad52 mutant growth inhibition, active compounds read high
# In short: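 Screen used a yeast mutant impaired in DNA repair. After compound exposure, growth was measured. Values reflect inhibition compared with vehicle-treated cells.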
# [6] = NCI Yeast Anticancer Drug Screen. Data for the wt1 strain (AID 149);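 note: 0% = growth of vehicle-treated wt1 cultures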; settings: S. cerevisiae wt1 strain (SPY 50644) growth inhibition, active compounds read high
# In short: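 Using yeast strain wt1, compound-induced growth inhibition was determined against vehicle-treated cultures.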
# [7] = NCI Yeast Anticancer Drug Screen. Data for the rad50EPP+ strain (AID 151);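 note: 0% = growth of vehicle-treated control cultures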; settings: S. cerevisiae rad50 mutant strain, active compounds read high
# In short: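 Exposing the rad50EPP+ strain to each compound, growth was compared with vehicle-only cultures to give inhibition.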
# [8] = NCI Yeast Anticancer Drug Screen. Data for the mgt1 strain (AID 153); settings: S. cerevisiae mgt1 mutant growth inhibition, active compounds read high
# In short: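 Genetically defined yeast (mgt1) treated with compound; inhibition of growth expressed against vehicle-treated controls.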
# [9] = NCI Yeast Anticancer Drug Screen. Data for the rad50 strain (AID 155);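 note: 0% = growth of vehicle-only cultures of the same strain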; settings: S. cerevisiae rad50 strain growth inhibition, active compounds read high
# In short: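 Relative growth inhibition (compound vs vehicle) was measured in yeast with a defined repair-gene alteration.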
# [10] = NCI Yeast Anticancer Drug Screen. Data for the mec2-1 strain (AID 157); settings: S. cerevisiae mec2-1 strain, active compounds read high
# In short: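 Readout is yeast growth inhibition, normalised to vehicle-treated controls, in the mec2-1 strain exposed to compound.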
# [11] = NCI Yeast Anticancer Drug Screen. Data for the rad14 strain (AID 159);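 note: 0% = growth of vehicle-treated control cultures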; settings: S. cerevisiae rad14 strain growth inhibition, active compounds read high
# In short: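 Screen for anticancer potential: a yeast strain altered in DNA damage repair is grown with compound, and reduced growth is quantified against vehicle controls.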
# [12] = NCI Yeast Anticancer Drug Screen. Data for the CLN2oe strain (AID 163);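 note: 0% = growth of vehicle-only control cultures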; settings: S. cerevisiae CLN2oe strain, active compounds read high
# In short: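 Values reflect how much compound exposure reduced yeast growth, referenced to vehicle-exposed cells. Assay organism is a strain with a defined genetic change affecting cell-cycle control.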
# [13] = NCI Yeast Anticancer Drug Screen. Data for the cln2 rad14 strain (AID 165);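 note: 0% = growth equal to vehicle treated cultures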; settings: S. cerevisiae cln2 rad14 strain, active compounds read high
# In short: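 Relative to vehicle controls, growth inhibition of compound-treated cln2 rad14 yeast was recorded.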
# [14] = NCI Yeast Anticancer Drug Screen. Data for the bub3 strain (AID 167); settings: S. cerevisiae bub3 mutant strain, active compounds read high
# In short: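 Screening used yeast with an engineered genetic alteration affecting cell cycle control. Compound-exposed cultures were compared with vehicle cultures, and reduced growth was taken as inhibition.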
# [15] = NCI Yeast Anticancer Drug Screen. Data for the wt2 strain (AID 169);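 note: 0% = growth of vehicle-treated yeast cultures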; settings: S. cerevisiae wt2 strain growth inhibition, active compounds read high
# In short: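 Values express reduction in yeast growth under compound treatment, referenced to vehicle-treated cells.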
# [16] = NCI Yeast Anticancer Drug Screen. Data for the sgs1 mgt1 strain (AID 161);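 note: 0% = growth of cultures given vehicle only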; settings: S. cerevisiae sgs1 mgt1 strain, active compounds read high
# In short: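 Growth of a repair-deficient yeast mutant was monitored after compound treatment and expressed as inhibition relative to vehicle-treated cultures.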
# [17] = at 5.0 µM (retest, dose inferred, filed as 0.5)
# [18] = at 50.0 µM (retest, dose inferred, filed as 5.0)
smiles,measurement,setting,value
CC(C)/C(Cl)=N\OC(=O)Nc1ccc(F)cc1,growth inhibition,[1]; at 1.2 µM,1%
same,growth inhibition,[1]; at 3.7 µM,2%
same,growth inhibition,[1]; at 11.0 µM,6%
same,growth inhibition,[1]; at 33.0 µM,62%
same,growth inhibition,[1]; at 100.0 µM,98% (active)
same,growth inhibition,[2]; at 1.2 µM,-1%
same,growth inhibition,[2]; at 3.7 µM,-2%
same,growth inhibition,[2]; at 11.0 µM,13%
same,growth inhibition,[2]; at 33.0 µM,89% (active)
same,growth inhibition,[2]; at 100.0 µM,99% (active)
same,growth inhibition,[3]; [17],33%
same,growth inhibition,[3]; [18],54%
same,growth inhibition,[3]; at 50.0 µM,-41.8%
same,growth inhibition,[4]; at 1.2 µM,-1%
same,growth inhibition,[4]; at 3.7 µM,0%
same,growth inhibition,[4]; at 11.0 µM,2%
same,growth inhibition,[4]; at 33.0 µM,5%
same,growth inhibition,[4]; at 100.0 µM,56%
CC1=NN(c2cccc(Cl)c2)C(=O)C1,growth inhibition,[5]; at 1.2 µM,-33%
same,growth inhibition,[5]; at 3.7 µM,-33%
same,growth inhibition,[5]; at 11.0 µM,-22%
same,growth inhibition,[5]; at 33.0 µM,-16%
same,growth inhibition,[5]; at 100.0 µM,14%
same,growth inhibition,[6]; at 1.2 µM,-13%
same,growth inhibition,[6]; at 3.7 µM,-36%
same,growth inhibition,[6]; at 11.0 µM,-22%
same,growth inhibition,[6]; at 33.0 µM,-2%
same,growth inhibition,[6]; at 100.0 µM,28%
same,growth inhibition,[7]; at 1.2 µM,-65%
same,growth inhibition,[7]; at 3.7 µM,-50%
same,growth inhibition,[7]; at 11.0 µM,-38%
same,growth inhibition,[7]; at 33.0 µM,-27%
same,growth inhibition,[7]; at 100.0 µM,-26%
same,growth inhibition,[8]; at 1.2 µM,-21%
same,growth inhibition,[8]; at 3.7 µM,-44%
same,growth inhibition,[8]; at 11.0 µM,-40%
same,growth inhibition,[8]; at 33.0 µM,8%
same,growth inhibition,[8]; at 100.0 µM,63%
same,growth inhibition,[9]; at 1.2 µM,-47%
same,growth inhibition,[9]; at 3.7 µM,-54%
same,growth inhibition,[9]; [17],81% (active)
same,growth inhibition,[9]; at 11.0 µM,-61%
same,growth inhibition,[9]; at 33.0 µM,-44%
same,growth inhibition,[9]; [18],99% (active)
same,growth inhibition,[9]; at 50.0 µM,43.4%
same,growth inhibition,[9]; at 100.0 µM,28%
same,growth inhibition,[10]; at 1.2 µM,-35%
same,growth inhibition,[10]; at 3.7 µM,-27%
same,growth inhibition,[10]; [17],74% (active)
same,growth inhibition,[10]; at 11.0 µM,-5%
same,growth inhibition,[10]; at 33.0 µM,8%
same,growth inhibition,[10]; [18],100% (active)
same,growth inhibition,[10]; at 50.0 µM,56.1%
same,growth inhibition,[10]; at 100.0 µM,32%
same,growth inhibition,[11]; at 1.2 µM,-4%
same,growth inhibition,[11]; at 3.7 µM,-21%
same,growth inhibition,[11]; at 11.0 µM,-22%
same,growth inhibition,[11]; at 33.0 µM,3%
same,growth inhibition,[11]; at 100.0 µM,36%
same,growth inhibition,[12]; at 1.2 µM,-26%
same,growth inhibition,[12]; at 3.7 µM,-4%
same,growth inhibition,[12]; at 11.0 µM,-1%
same,growth inhibition,[12]; at 33.0 µM,-15%
same,growth inhibition,[12]; at 100.0 µM,20%
same,growth inhibition,[13]; [17],39%
same,growth inhibition,[13]; [18],62%
same,growth inhibition,[13]; at 50.0 µM,27.2%
same,growth inhibition,[14]; at 1.2 µM,-42%
same,growth inhibition,[14]; at 3.7 µM,-33%
same,growth inhibition,[14]; [17],27%
same,growth inhibition,[14]; at 11.0 µM,-32%
same,growth inhibition,[14]; at 33.0 µM,-36%
same,growth inhibition,[14]; [18],33%
same,growth inhibition,[14]; at 50.0 µM,57.1%
same,growth inhibition,[14]; at 100.0 µM,29%
same,growth inhibition,[15]; at 1.2 µM,-31%
same,growth inhibition,[15]; at 3.7 µM,-28%
same,growth inhibition,[15]; at 11.0 µM,-15%
same,growth inhibition,[15]; at 33.0 µM,8%
same,growth inhibition,[15]; at 100.0 µM,51%
same,growth inhibition,[1]; at 1.2 µM,-13%
same,growth inhibition,[1]; at 3.7 µM,-20%
same,growth inhibition,[1]; at 11.0 µM,-16%
same,growth inhibition,[1]; at 33.0 µM,2%
same,growth inhibition,[1]; at 100.0 µM,56%
same,growth inhibition,[2]; at 1.2 µM,-27%
same,growth inhibition,[2]; at 3.7 µM,-22%
same,growth inhibition,[2]; at 11.0 µM,-11%
same,growth inhibition,[2]; at 33.0 µM,4%
same,growth inhibition,[2]; at 100.0 µM,50%
same,growth inhibition,[3]; [17],73% (active)
same,growth inhibition,[3]; [18],100% (active)
same,growth inhibition,[3]; at 50.0 µM,44%
same,growth inhibition,[4]; at 1.2 µM,-47%
same,growth inhibition,[4]; at 3.7 µM,-34%
same,growth inhibition,[4]; at 11.0 µM,-22%
same,growth inhibition,[4]; at 33.0 µM,-20%
same,growth inhibition,[4]; at 100.0 µM,8%
c1ccc(-c2ccnc3c2ccc2c(-c4ccccc4)ccnc23)cc1,growth inhibition,[5]; at 1.2 µM,4%
same,growth inhibition,[5]; at 3.7 µM,21%
same,growth inhibition,[5]; at 11.0 µM,50%
same,growth inhibition,[5]; at 33.0 µM,99% (active)
same,growth inhibition,[5]; at 100.0 µM,99% (active)
same,growth inhibition,[6]; at 1.2 µM,5%
same,growth inhibition,[6]; at 3.7 µM,-4%
same,growth inhibition,[6]; at 11.0 µM,9%
same,growth inhibition,[6]; at 33.0 µM,97% (active)
same,growth inhibition,[6]; at 100.0 µM,97% (active)
same,growth inhibition,[7]; at 1.2 µM,2%
same,growth inhibition,[7]; at 3.7 µM,-4%
same,growth inhibition,[7]; at 11.0 µM,22%
same,growth inhibition,[7]; at 33.0 µM,97% (active)
same,growth inhibition,[7]; at 100.0 µM,97% (active)
same,growth inhibition,[8]; at 1.2 µM,10%
same,growth inhibition,[8]; at 3.7 µM,-9%
same,growth inhibition,[8]; at 11.0 µM,63%
same,growth inhibition,[8]; at 33.0 µM,98% (active)
same,growth inhibition,[8]; at 100.0 µM,97% (active)
same,growth inhibition,[9]; at 1.2 µM,7%
same,growth inhibition,[9]; at 3.7 µM,13%
same,growth inhibition,[9]; [17],2%
same,growth inhibition,[9]; at 11.0 µM,67%
same,growth inhibition,[9]; at 33.0 µM,98% (active)
same,growth inhibition,[9]; [18],97% (active)
same,growth inhibition,[9]; at 50.0 µM,91.2% (active)
same,growth inhibition,[9]; at 100.0 µM,97% (active)
same,growth inhibition,[10]; at 1.2 µM,22%
same,growth inhibition,[10]; at 3.7 µM,24%
same,growth inhibition,[10]; [17],-31%
same,growth inhibition,[10]; at 11.0 µM,53%
same,growth inhibition,[10]; at 33.0 µM,99% (active)
same,growth inhibition,[10]; [18],98% (active)
same,growth inhibition,[10]; at 50.0 µM,92.8% (active)
same,growth inhibition,[10]; at 100.0 µM,96% (active)
same,growth inhibition,[11]; at 1.2 µM,-6%
same,growth inhibition,[11]; at 3.7 µM,-17%
same,growth inhibition,[11]; at 11.0 µM,54%
same,growth inhibition,[11]; at 33.0 µM,98% (active)
same,growth inhibition,[11]; at 100.0 µM,97% (active)
same,growth inhibition,[16]; [17],23%
same,growth inhibition,[16]; [18],97% (active)
same,growth inhibition,[16]; at 50.0 µM,92.1% (active)
same,growth inhibition,[12]; at 1.2 µM,-8%
same,growth inhibition,[12]; at 3.7 µM,-20%
same,growth inhibition,[12]; at 11.0 µM,50%
same,growth inhibition,[12]; at 33.0 µM,98% (active)
same,growth inhibition,[12]; at 100.0 µM,98% (active)
same,growth inhibition,[13]; [17],48%
same,growth inhibition,[13]; [18],96% (active)
same,growth inhibition,[13]; at 50.0 µM,92% (active)
same,growth inhibition,[14]; at 1.2 µM,24%
same,growth inhibition,[14]; at 3.7 µM,27%
same,growth inhibition,[14]; [17],11%
same,growth inhibition,[14]; at 11.0 µM,60%
same,growth inhibition,[14]; at 33.0 µM,98% (active)
same,growth inhibition,[14]; [18],96% (active)
same,growth inhibition,[14]; at 50.0 µM,90.3% (active)
same,growth inhibition,[14]; at 100.0 µM,97% (active)
same,growth inhibition,[15]; at 1.2 µM,0%
same,growth inhibition,[15]; at 3.7 µM,-3%
same,growth inhibition,[15]; at 11.0 µM,11%
same,growth inhibition,[15]; at 33.0 µM,98% (active)
same,growth inhibition,[15]; at 100.0 µM,97% (active)
same,growth inhibition,[3]; [17],-32%
same,growth inhibition,[3]; [18],97% (active)
same,growth inhibition,[3]; at 50.0 µM,90.3% (active)
same,growth inhibition,[4]; at 1.2 µM,9%
same,growth inhibition,[4]; at 3.7 µM,12%
same,growth inhibition,[4]; at 11.0 µM,49%
same,growth inhibition,[4]; at 33.0 µM,98% (active)
same,growth inhibition,[4]; at 100.0 µM,97% (active)
